Target: ZNF250
Assay: pooled miR-30 sensor sort-seq; sequence = guide strand
Conditions: shRNA

Sequence | sensor-assay potency score (higher = more potent)
TTGTCTGAGTAGTCACTCCACA | -0.51
TGTCTTGTTGTGTACAGGCTGT | -0.552
TGTATGTATCTTGTGATGCTGA | -0.256
TACACTGCACACATAGGGCTTC | -0.55

Target: ZNF259
Assay: as above
Conditions: shRNA

Sequence | sensor-assay potency score (higher = more potent)
TTGTAGTGTGTGATCACCAGGG | 0.392
TCAGTCTTCACCACTTCTCTGT | 0.0434
TTCATTTCTGAGATCTTCCTCT | 0.123
TTGTACTAGCTTCATGTTGGTC | -0.732
TTCTGAGATCTTCCTCTTCTGG | -1.55
TCACACTTGCATCACAAGCTGT | -0.681
TAAACTCCTGTAGTCTCTCCGT | -0.469
TTTTCCACAAAACTGTTCCCTG | -0.697
TTGCAGTAACAGTTCATGCATA | -0.757
TAACACAATAGGCTCACACTTG | -0.434
TTCGATGATCTGGTCCATCTTC | -0.231
TTCAGTTTGACAATGAACTCAT | 0.875

Target: ZNF263
Assay: as above
Conditions: shRNA

Sequence | sensor-assay potency score (higher = more potent)
TTTCAGTGCAGTCCACACCCAT | -0.797
TTATCAGACACCTACTTCCTCT | -0.271
TACACAGTCTTTCAGCTGCATG | -1.42
TTATAGGGTCTCTCTCCCGTAT | -0.848
TGAAGCTCGGTGACTCTCGTGC | 0.166
TTGAAGCTCGGTGACTCTCGTG | -0.044
TTTGGCTGCAGTTCCTTCGGTC | 0.0507
TTCAGTGCAGTCCACACCCATA | -1.37
TAAGGTAAACTGGACAGTCAGG | -0.825
TTTTATGCCAATCCTCTGCTGC | 0.0855

Target: ZNF300
Assay: as above
Conditions: shRNA

Sequence | sensor-assay potency score (higher = more potent)
TTGCTCTTATAACAACTCGGTA | -1.42
TTTTTTTCTTGAATTGCTCTTA | 0.496
TTAGTCTTAACATCTAATGCTT | -0.171
TAGTCTTAACATCTAATGCTTC | -0.419
ATGAGTTCTGTCTTCCTGCTGA | 0.161
TGAGTTGTGACTTCTTAGCAAA | -1.22
TTCTGTATGCTTAACTTGCTGT | -0.0649
TAAAACAAGGTCTGACTTCTGA | -0.123
TTACTGAATCTGATCAACCTAT | -0.267
TTCCACATTCAGAACAATCATA | -0.99

Target: ZNF322A
Assay: as above
Conditions: shRNA

Sequence | sensor-assay potency score (higher = more potent)
TAAGACAGGAGCTTCTACCAAA | -0.88
TTCACCAATGTGTACTGTCTGA | -0.693
TTTTTCACCAATGTGTACTGTC | 0.583
TATGAGTCAACTAACTATGAGA | -0.783

Reference: the OligoGym collection
